In all, about 5,500 compounds went through this assay and about 2,000 (36%) were called active. Another 18% or so got no clear call; they are omitted. Cut-off read from the data, not from the text of the source: active = normalized growth mostly below about 0.91 (no sharp cut-off); inconclusive = no clear call, values can overlap the other calls; inactive = mostly above about 0.92. The list shows a part of the results.
Test: chemical genetic growth profiling, strain panel (AID 1159580);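 note: tested at 20 µM; growth read once vehicle control cultures reached saturation at 30 °C; 1 = growth at the plate median or of vehicle wells; lower values mean less growth of the strain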
Settings: S. cerevisiae deletion strains, growth OD

Measured: normalized growth

O=C(O)CCC(=O)C(=O)O
inactive: locus YAL013W, strain DEP1, active compounds read low 1.01 | locus YBR021W, strain FUR4, active compounds read low 1.01 | locus YBR229C, strain ROT2, active compounds read low 1.01 | locus YCL029C, strain bik1, active compounds read low 1.03 | locus YDL035C, strain GPR1, active compounds read low 1.03 | locus YDL074C, strain BRE1, active compounds read low 1.05 | locus YDL101C, strain DUN1, active compounds read low 1.02 | locus YDL185W, strain tfp1, active compounds read low 1.03 | locus YDL192W, strain arf1, active compounds read low 1.05 | locus YDR101C, strain arx1, active compounds read low 1.05 | locus YDR162C, strain NBP2, active compounds read low 1.02 | locus YDR318W, strain mcm21, active compounds read low 1.01 | locus YDR388W, active compounds read low 1.02 | locus YDR502C, strain sam2, active compounds read low 1.03 | locus YEL061C, strain CIN8, active compounds read low 1.01 | locus YER110C, active compounds read low 1.03 | locus YER155C, strain BEM2, active compounds read low 1 | locus YER167W, strain BCK2, active compounds read low 1.01 | locus YGL078C, strain dbp3, active compounds read low 1.02 | locus YGL086W, strain mad1, active compounds read low 1 | locus YGL248W, strain PDE1, active compounds read low 1.01 | locus YGR135W, strain pre9, active compounds read low 0.987 | locus YGR229C, strain SMI1, active compounds read low 1.03 | locus YGR252W, strain gcn5, active compounds read low 0.942 | locus YHR030C, strain SLT2, active compounds read low 1.01 | locus YHR079C, strain IRE1 (second series), active compounds read low 1.03 | locus YHR094C, strain hxt1, active compounds read low 1.01 | locus YHR129C, strain ARP1, active compounds read low 1.02 | locus YHR200W, strain rpn10, active compounds read low 1 | locus YIL066C, strain RNR3, active compounds read low 1.01 | locus YIL073C, strain SPO22, active compounds read low 1.07 | locus YIL125W, strain kgd1, active compounds read low 1.02 | locus YIR030C, strain dcg1, active compounds read low 1.03 | locus YJL095W, strain BCK1, active compounds read low 1.02 | locus YJL134W, strain LCB3, active compounds read low 1 | locus YJL168C, strain set2, active compounds read low 1.01 | locus YJL187C, strain SWE1 (second series), active compounds read low 1.02 | locus YJR043C, strain POL32, active compounds read low 1.01 | locus YJR075W, strain HOC1, active compounds read low 1 | locus YKL009W, strain mrt4, active compounds read low 1.05 | locus YKL068W, active compounds read low 1.01 | locus YKL085W, strain MDH1 (second series), active compounds read low 1.01 | locus YKL085W, strain MDH1, active compounds read low 1.01 | locus YKL190W, strain CNB1, active compounds read low 1.01 | locus YKR001C, strain vps1, active compounds read low 1.05 | locus YLR039C, strain RIC1, active compounds read low 1.05 | locus YLR058C, strain SHM2, active compounds read low 1.01 | locus YLR102C, strain apc9, active compounds read low 1.01 | locus YLR262C, strain YPT6, active compounds read low 1.05 | locus YLR268W, strain sec22, active compounds read low 1.03 | locus YLR330W, strain CHS5, active compounds read low 1.01 | locus YLR342W, strain FKS1 (second series), active compounds read low 1.01 | locus YLR371W, strain rom2, active compounds read low 1.01 | locus YLR418C, strain cdc73, active compounds read low 1.02 | locus YML016C, strain PPZ1, active compounds read low 1.01 | locus YML032C, strain rad52, active compounds read low 0.995 | locus YML124C, strain tub3, active compounds read low 1.02 | locus YMR078C, strain ctf18, active compounds read low 1.03 | locus YMR223W, strain ubp8, active compounds read low 1 | locus YMR307W, strain GAS1, active compounds read low 1.05 | locus YNL067W, strain RPL9B, active compounds read low 1.01 | locus YNL128W, strain TEP1, active compounds read low 1.04 | locus YNL233W, strain BNI4, active compounds read low 1.01 | locus YNL250W, strain rad50, active compounds read low 1.03 | locus YNL271C, strain bni1, active compounds read low 1.04 | locus YNL298W, strain CLA4, active compounds read low 1.01 | locus YNL307C, strain MCK1, active compounds read low 1.04 | locus YNR052C, strain pop2, active compounds read low 1.02 | locus YOL012C, strain htz1 0.918 | locus YOL147C, strain pex11, active compounds read low 1.02 | locus YOR061W, strain CKA2, active compounds read low 1.01 | locus YOR069W, strain VPS5, active compounds read low 1 | locus YOR136W, strain idh2, active compounds read low 1.02 | locus YOR144C, strain elg1, active compounds read low 1.02 | locus YOR184W, strain ser1, active compounds read low 1.02 | locus YOR316C, strain cot1, active compounds read low 1.02 | locus YPR119W, strain clb2, active compounds read low 1.02 | locus YPR141C, strain kar3, active compounds read low 1.02 | locus YPR163C, strain tif3, active compounds read low 1.03 | locus YPR167C, strain met16, active compounds read low 1.05 | strain wtn01, active compounds read low 1.02
